We go through 5 molecules from PubChem BioAssay.

The nature of assay [1]: reducers of endogenous Her2 protein level, primary screen, SKBR3 breast tumor cells, AlphaScreen, ATP viability (AID 461;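 active = Her2 level under about 52% in both replicate screens, with viability over 70% of control, limit read from the data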;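 for Her2 level: lower value means less Her2 protein in the cells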;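 for viability: percent of carrier control wells set as 100% viability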). Particulars: 18-24 h, measured here: SKBR3 viability, ATP luminescence, at 10 µM.
Assay [2] addresses Receptor tyrosine-protein kinase erbB-2 (Homo sapiens) (UniProt P04626). The description is as above. The following applies: 18-24 h, at 10 µM, stronger effect = lower value.
The nature of assay [3]: SK-BR-3 cell growth inhibitors, pilot screen, 24 h, human (AID 572;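 active = viability at or below 10% of carrier control in both of two separate runs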;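 note: compound exposure lasted between 18 and 24 h rather than exactly 24 h; 100% = carrier-treated control wells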). Particulars: SK-BR-3 viability, CellTiter-Glo luminescence, at 10 µM, stronger effect = lower value. In general terms: In ATP-based viability assays light output follows the ATP content of the culture.
The nature of assay [4]: HUVEC growth inhibition – cell-based, human, primary screen (AID 575;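 active = viability at or below 30% in both replicate assays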;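 note: 100% = median of untreated cell wells with 0.1% DMSO on each plate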). Particulars: HUVEC proliferation, CellTiter-Glo luminescence, 72 h; at 10 µM; stronger effect = lower value.
A short description of assay [5]: growth inhibitors of H69AR lung tumor, primary screen, human, duplicate replicates (AID 580;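 active = viability at or under a set limit in both replicates, limit being median viability minus 3 SD, cut at about 48% in these data, passing the limit was not always enough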;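 note: 100% = mean luminescence of untreated wells and 0% = no signal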). The following applies: H69AR lung tumor cells viability, ATP luminescence, 72 h; at 10 µM; stronger effect = lower value.
Assay [6] is described as follows: reversal of MRP1-mediated doxorubicin resistance, pilot screen, H69AR cells, doxorubicin co-treatment (AID 601;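 active = viability loss from added drug above about 55%, and viability with drug at most 40%, in both replicates, limit read from the data, passing the limit was not always enough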). The following applies: CellTiter-Glo, 72 h, at 10 µM; for differential viability (reversal): stronger effect = higher value.
Assay [7] in a line: 384-well plate pilot, post-Golgi transport modulator project, inhibition of yeast transport mutant growth (AID 636; in the data active = inhibition above about 31%). The following applies: absorbance 615 nm, about 18 h, stronger effect = higher value.
The nature of assay [8]: growth suppression of yeast trafficking mutant, preliminary HTS, modulators of trafficking downstream of Golgi apparatus project, 1536-format plate, OD 615 nm (AID 637; in the data active = inhibition above about 30%). Particulars: yeast transport mutant growth, absorbance 615 nm, 18 h; stronger effect = higher value.
Assay [9] can be described thus: OD615 S. cerevisiae growth inhibition, permissive medium, pilot counter-assay, permissive growth control for S. cerevisiae lifespan shortening project (AID 705). The following applies: OD615, 24 h, at 10 µM, stronger effect = higher value.
The nature of assay [10]: Restrictive medium S. cerevisiae growth inhibition, OD615, pilot screen of yeast lifespan reduction project, restrictive growth control (AID 706;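 active = growth inhibition above a set limit, 3 SD over mean compound inhibition, in both replicates, cut at about 43% in these data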;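 note: modified DeaD lifespan yeast strain shifted to restrictive glucose medium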). The following applies: OD615, 48 h, at 10 µM, stronger effect = higher value.
Assay [11] is described as follows: viability gain of MRP-1-high H69AR cells under doxorubicin, pilot screen, MRP-1 activator project, CellTiter-Glo, duplicate (AID 807;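 active = viability increase at or above a cutoff of the median across tested compounds plus 3 SD, cut at about 8.5% in these data, passing the limit was not always enough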;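 note: compound pretreatment 18-22 h then 72 h combined with doxorubicin; 0% = doxorubicin alone and 100% = vehicle without doxorubicin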). The following applies: H69AR viability with doxorubicin, CellTiter-Glo luminescence; at 10 µM; stronger effect = higher value.
Assay [12] in a line: growth suppression of beta-catenin knockout HCT116, pilot screen, human colon tumor cells (AID 823;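 active = cell viability at or below a set limit in both duplicate runs, the limit being the all-compound median minus 4 SD, cut at about 23% in these data, passing the limit was not always enough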;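 note: 0% = wells killed by 20 µM Hyamine and 100% = untreated DMSO cell wells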). The following applies: CellTiter-Glo, 60 h, at 10 µM, stronger effect = lower value.
A short description of assay [13]: growth suppression of PTEN-deleted HCT116, pilot screen, cell-based, HCT116 clonal line, CellTiter-Glo (AID 824;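 active = viability at or below 27.92% in each of two runs, the all-compound median minus 4 SD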;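 note: 0% = 20 µM Hyamine control and 100% = vehicle cell control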). The following applies: 60 h, at 10 µM, stronger effect = lower value.
Assay [14] is described as follows: inhibitors of the yeast RAM network, pilot screen, dse1pr::URA3 reporter, 5-FOA selection (AID 869;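 active = inhibition over a set limit, the all-compound mean plus 3 SD, in both replicate runs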;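 note: 0% = DMSO wells with no growth and 100% = 10 µM 1-NA-PP1 with full growth; RAM network block rescues cells from 5-FOA so hits raise OD615 growth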). Particulars: S. cerevisiae dse1pr::URA3 5-FOA growth, OD615, 2 d; at 10 µM; stronger effect = higher value; strain carries analog-sensitive mutant Cbk1 kinase.
Assay [15] can be described thus: RAM signaling pathway blockade in yeast – S. cerevisiae, Pdr1DBD-CYC8 efflux-inhibited sensitized strain, primary screen (AID 1298;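 active = RAM network inhibition above 8.4% in each of two replicates, 3 SD over the compound average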;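 note: 0% = DMSO untreated cells without growth and 100% = 10 µM 1-NA-PP1 full growth; higher means more yeast growth rescued from 5-FOA killing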). The following applies: S. cerevisiae cbk1-as DSE1-URA3 strain, 5-FOA growth OD615, 2 d; at 50 µM; stronger effect = higher value.
[16] abbreviates: H69AR cells + 2 uM doxorubicin, measured here: viability with 2 uM doxorubicin, stronger effect = lower value.
[17] abbreviates: H69AR cells, compound alone cytotoxicity.

Results filed as inconclusive are left out. Active and inactive are the calls of the source.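 Rule for the calls, unless noted: active = growth inhibition above 25% in both replicates, a cutoff set 3 SD above the mean; inconclusive = above 25% in only one replicate; inactive = the rest.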

What is called viability is a read-out of living cells in per cent, often relative to untreated cells. As a reminder, the inhibition is the drop in the measured response relative to a control, in per cent.

Chain of Receptor tyrosine-protein kinase erbB-2 (Homo sapiens) (P04626 whole entry, looked up): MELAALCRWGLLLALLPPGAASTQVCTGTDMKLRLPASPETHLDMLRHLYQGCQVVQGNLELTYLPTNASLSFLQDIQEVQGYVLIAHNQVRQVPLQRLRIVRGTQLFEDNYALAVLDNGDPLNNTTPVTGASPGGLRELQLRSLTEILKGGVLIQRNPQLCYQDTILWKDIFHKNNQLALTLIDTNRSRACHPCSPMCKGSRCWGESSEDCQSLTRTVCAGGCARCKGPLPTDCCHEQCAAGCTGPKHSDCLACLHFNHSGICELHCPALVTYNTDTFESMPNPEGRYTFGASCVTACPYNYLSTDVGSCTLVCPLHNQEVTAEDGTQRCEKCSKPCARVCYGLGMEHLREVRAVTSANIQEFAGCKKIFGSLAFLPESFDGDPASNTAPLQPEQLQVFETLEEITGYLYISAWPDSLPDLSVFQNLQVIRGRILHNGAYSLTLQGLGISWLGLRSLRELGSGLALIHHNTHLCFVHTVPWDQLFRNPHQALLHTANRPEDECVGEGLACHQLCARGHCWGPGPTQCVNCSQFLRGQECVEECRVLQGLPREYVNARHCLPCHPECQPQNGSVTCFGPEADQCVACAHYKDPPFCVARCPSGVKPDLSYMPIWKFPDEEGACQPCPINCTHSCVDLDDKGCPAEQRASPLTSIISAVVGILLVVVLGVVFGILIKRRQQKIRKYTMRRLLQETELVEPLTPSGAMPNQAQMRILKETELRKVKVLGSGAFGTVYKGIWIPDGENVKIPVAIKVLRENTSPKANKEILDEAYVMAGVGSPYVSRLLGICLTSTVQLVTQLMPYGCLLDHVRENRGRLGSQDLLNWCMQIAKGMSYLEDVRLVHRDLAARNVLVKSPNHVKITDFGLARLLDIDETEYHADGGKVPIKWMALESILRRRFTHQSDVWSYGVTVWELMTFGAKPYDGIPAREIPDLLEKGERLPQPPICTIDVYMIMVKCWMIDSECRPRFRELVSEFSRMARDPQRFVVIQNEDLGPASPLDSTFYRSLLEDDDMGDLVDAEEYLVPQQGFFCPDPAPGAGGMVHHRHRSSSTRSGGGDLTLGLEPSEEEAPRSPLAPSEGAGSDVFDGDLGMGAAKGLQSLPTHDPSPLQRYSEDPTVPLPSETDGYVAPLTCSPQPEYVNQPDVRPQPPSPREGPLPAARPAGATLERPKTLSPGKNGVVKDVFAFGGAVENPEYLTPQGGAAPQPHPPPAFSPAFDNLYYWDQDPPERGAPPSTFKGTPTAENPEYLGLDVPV

Turning to `O=C(C1CCC(CNc2c(N3CCCCC3)c(=O)c2=O)CC1)N1CCc2ccccc2C1` (stereo not given), the viability in [1] is 95%; in assay [3], 95% (inactive); in assay [4], 107% (inactive); in [5], 91.8% (inactive); in [6] (setting [16]), 82.3%; in assay [6] (setting [17]), 91.8%. For the same molecule, the viability was 87.5% (inactive) in [12] and 83.2% (inactive) in assay [13]. Besides, the Her2 level in assay [2] was 93.5% (inactive). For the same molecule, in assay [6] (H69AR cells + 2 uM doxorubicin), the differential viability (reversal) was 9.49% (inactive). The inhibition is -0.53% (inactive) in assay [7], 0% (inactive) in assay [8] and -0.07% (inactive) in assay [14]. Also, the growth inhibition in assay [9] was -4.97% (inactive); in [10] it was -4.18% (inactive). Also, the viability increase in [11] was -3.33% (inactive). Also, in [15], the RAM network inhibition was 2.9% (inactive).
On to `COc1ccc(-c2nc(CSCC(=O)NCc3ccc4c(c3)OCO4)c(C)o2)cc1OC`, for which the viability in [1] is 98%; in [3], 98% (inactive); in [4] it was 92.9% (inactive); in assay [5], 84.9% (inactive); in assay [6] (setting [16]) it was 92%; in assay [6] (setting [17]), 84.9%. In addition, the viability was 84.7% (inactive) in [12] and 74.1% (inactive) in assay [13]. Moreover, the Her2 level in assay [2] is 108% (inactive). The differential viability (reversal) in assay [6] (H69AR cells + 2 uM doxorubicin) was -7.12% (inactive). In addition, the inhibition is -4% (inactive) in assay [7], 1.5% (inactive) in assay [8] and 0.57% (inactive) in assay [14]. The results for the growth inhibition in assay [9] and in [10] were -13.4% (inactive) and -12.2% (inactive), respectively. In addition, in assay [11], the viability increase was -3.57% (inactive). In addition, the RAM network inhibition in [15] is 6.3% (inactive).
Turning to `COc1ccc(NC(=O)CSc2nc3c(c(=O)n2-c2ccccc2OC)SCC3)cc1`, the viability is 102% in assay [1]; 102% (inactive) in assay [3]; 87.4% (inactive) in assay [4]; 89.7% (inactive) in assay [5]; 95.4% in assay [6] (setting [16]); 89.7% in assay [6] (setting [17]). For the same molecule, the viability in assay [12] was 99% (inactive); in assay [13], 98.9% (inactive). Also, the Her2 level in [2] is 110% (inactive). Besides, in assay [6] (H69AR cells + 2 uM doxorubicin), the differential viability (reversal) is -5.71% (inactive). In addition, the figures for the inhibition in assay [7], in assay [8] and in assay [14] were -1.6% (inactive), -5.5% (inactive) and 2.67% (inactive), respectively. The growth inhibition was 1.7% (inactive) in assay [9] and -1.84% (inactive) in [10]. Further, the viability increase in [11] is -0.32% (inactive). For the same molecule, the RAM network inhibition in assay [15] was 3.97% (inactive).
Regarding `Cc1c(C(=O)OCCOC(C)C)[nH]c2c1C(=O)CC(c1ccco1)C2` (stereo not given), the viability in assay [1] was 81%; in assay [3], 81% (inactive); in assay [4], 50.2% (inactive); in [5], 38.3% (active); in assay [6] (setting [16]), 72.7%; in assay [6] (setting [17]), 38.3%. The viability in [12] was 17.1% (active); in assay [13] it was 17.8% (active). In assay [2], the Her2 level was 73% (inactive). Besides, the differential viability (reversal) in assay [6] (H69AR cells + 2 uM doxorubicin) was -34.4% (inactive). Also, the inhibition in assay [7] is 1.47% (inactive); in assay [8], -4.59% (inactive); in assay [14], 0.735% (inactive). Further, the growth inhibition in assay [9] was -3.61% (inactive); in assay [10] it was -3.07% (inactive). In assay [11], the viability increase is -4.69% (inactive). Besides, the RAM network inhibition in [15] was -1.95% (inactive).
`N#Cc1nc(COc2ccccc2Cl)oc1N1CCCCCC1`: the viability in assay [1] is 96.5%; in assay [3], 96.5% (inactive); in assay [4], 79.6% (inactive); in [5], 93.1% (inactive); in [6] (setting [16]), 96.9%; in assay [6] (setting [17]), 93.1%. For the same molecule, the viability in assay [12] was 98.7% (inactive); in assay [13], 87.5% (inactive). The Her2 level in assay [2] is 104% (inactive). Further, the differential viability (reversal) in [6] (H69AR cells + 2 uM doxorubicin) was -3.75% (inactive). Further, the inhibition in [7] was -3.6% (inactive); in assay [8], -3.17% (inactive); in [14] it was 2.3% (inactive). Besides, the growth inhibition is 7.94% (inactive) in assay [9] and 6.52% (inactive) in [10]. For the same molecule, the viability increase in assay [11] is 2.96% (inactive). For the same molecule, the RAM network inhibition in [15] was 5.67% (inactive).
